Laboratory results taken from PubChem BioAssay.
Active and inactive are the calls of the source. Unless noted, how the calls were made is not given here.

Tests used:
[1] = compounds binding Alexa647 anti-His antibody – biochemical, small-molecule microarray, 635 nm fluorescence, artefact control for SMM control protein annotation, primary screen (AID 1128); conditions: higher = more signal;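 further: score merges feature fluorescence with signal-to-noise for each printed compound spot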
[2] = system: Human papillomavirus type 1a E7 protein (residues 1-88); assay: HPV1a E7 small-molecule binders, primary screen, biochemical, small-molecule microarray, residues 1-88, 635 nm (AID 1129); conditions: small-molecule microarray binding, fluorescence 635 nm; higher = more signal
[3] = target: Focal adhesion kinase 1 (Homo sapiens) (UniProt Q05397); assay: PTK2 protein binding on printed compound slides – biochemical, small-molecule microarray, 635/667 nm fluorescence, BSA, DTT, primary screen (AID 1130); conditions: 635 nm fluorescence, higher = more signal;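 further: composite of spot emission at 667 nm and signal to noise over triplicate slides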
[4] = system: Fibrinogen (Alexa647-labelled); assay: Alexa647-fibrinogen binding to printed small molecules – biochemical, small-molecule microarray, 635/667 nm fluorescence, artefact control for SMM control-protein annotation, profiling panel (AID 1131); conditions: fibrinogen-A647 binding fluorescence, higher = more signal;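 further: z-score merges 667 nm fluorescence with per-spot signal-to-noise over triplicate slides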
[5] = target: Follistatin (Homo sapiens) (UniProt P19883); assay: FST protein binding to printed compounds – biochemical, small-molecule microarray, 635/667 nm fluorescence, primary screen (AID 1132); conditions: 635 nm fluorescence, higher = more signal
[6] = target: Fibroblast growth factor 2 (Homo sapiens) (UniProt P09038); assay: basic fibroblast growth factor binding to printed compounds – biochemical, small-molecule microarray, 635/667 nm fluorescence, primary screen (AID 1133); conditions: FGF2, fluorescence 635/667, higher = more signal
[7] = JC-1 mitochondrial potential readout, lung cancer cells – cell-based, A549, JC-1 fluorescence, basal, 24 h, 100 nL, profiling panel (AID 1138); conditions: higher = more signal;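 further: A549 lung adenocarcinoma cells under basal conditions with no added stimulus; test concentration not given here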
[8] = system: Lefty1; assay: Lefty1 protein binding to printed compounds – biochemical, small-molecule microarray, 635/667 nm fluorescence, primary screen (AID 1139); conditions: fluorescence 635/667, higher = more signal
[9] = system: wheat germ agglutinin (Triticum aestivum), Alexa647-labelled; assay: Alexa647-WGA lectin binding to printed small molecules – biochemical, small-molecule microarray, 635/667 nm fluorescence, artefact control for SMM control-protein annotation, profiling panel (AID 1140); conditions: WGA-A647 binding, 635 nm fluorescence, higher = more signal;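 further: score merges 667 nm feature emission with signal to noise over triplicate slides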
[10] = target: Luciferin 4-monooxygenase (Photinus pyralis) (UniProt P08659); assay: inhibition of purified Photinus pyralis luciferase – biochemical, luminescence, purified enzyme, 2006 set, primary screen (AID 1141); conditions: purified firefly luciferase, SteadyGlo luminescence, 30 min; higher = more signal, called active from +8 up or from −8 down;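 further: cell-free assay with purified firefly luciferase at 100 ng per well in PBS; test concentration not given here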
[11] = system: Wnt5a (protein binding on small-molecule microarray); assay: small molecules binding Wnt5a protein – biophysical, small-molecule microarray, 635/667 nm fluorescence, primary screen (AID 1142); conditions: 635 nm fluorescence, higher = more signal;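 further: fluorescence read at 667 nm with signal to noise per printed feature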
[12] = ATP-based viability of Huh7 replicon cells – cell-based, CellTiter-Glo luminescence, basal, 48 h, cytotoxicity control for HCV replication inhibitor project, primary screen (AID 1143); conditions: higher = more signal, called active from +8 up or from −8 down;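 further: Huh7 hepatoma cells carrying a hepatitis C replication reporter with no stimulus; test concentration not given here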
[13] = Pseudomonas biofilm growth suppression – PAO1 strain, BacTiter-Glo luminescence, LB-PBS, primary screen (AID 1144); conditions: P. aeruginosa PAO1 biofilm, 12 h, higher = more signal
[14] = basal CRE-LacZ reporter activity in PC12 – cell-based, unstimulated, primary screen (AID 1145); conditions: no forskolin, luminescence, 4.5 h, higher = more signal, called active from +8 up or from −8 down
[15] = forskolin-driven CRE-LacZ activity in PC12 – cell-based, CRE-LacZ reporter, forskolin-stimulated, primary screen (AID 1146); conditions: luminescence, 4.5 h, higher = more signal, called active from +8 up or from −8 down;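 further: PC12 cells with 6xCRE LacZ reporter stimulated by forskolin 10 µM; beta-galactosidase reporter signal reflecting CREB driven transcription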
[16] = target: Streptavidin (Streptomyces avidinii) (UniProt P22629); assay: compounds binding control protein streptavidin – biophysical, small-molecule microarray, 635/667 nm fluorescence, artefact control for SMM compound annotation, primary screen (AID 1147); conditions: higher = more signal;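 further: signal reflects streptavidin binding to arrayed compounds as a control protein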
[17] = probe aInhba binding on compound microarray – biochemical, small-molecule microarray, 635/667 nm fluorescence, primary screen (AID 1148); conditions: higher = more signal;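 further: score merges 667nm spot fluorescence with signal-to-noise for antibody binding to printed compounds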
[18] = target: Torsin-1A (Homo sapiens) (UniProt O14656); assay: TOR1A wild-type binding on microarray – cell lysate, small-molecule microarray, lysate, 635/667 nm, primary screen (AID 1149); conditions: COS7 hTOR1A-WT lysate, 635 nm fluorescence, higher = more signal
[19] = target: Torsin-1A (Homo sapiens) (UniProt O14656); assay: torsin A mutant lysate binding on microarrays – cell lysate, small-molecule microarray, COS7 lysate, 635/667 nm fluorescence, primary screen (AID 1150); conditions: COS7 hTOR1A mutant lysate, 635 nm fluorescence, higher = more signal;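 further: score pools 667 nm emission and signal to noise measuring lysate protein binding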
[20] = system: Sonic hedgehog protein (Shh); assay: Sonic hedgehog microarray binding compounds – biochemical, small-molecule microarray, 635/667 nm fluorescence, primary screen (AID 1151); conditions: 635 nm fluorescence, higher = more signal;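 further: Shh protein binding to compounds spotted on small-molecule microarray slides; score combines spot fluorescence intensity with signal-to-noise across triplicate slides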

Sequence of Follistatin (Homo sapiens) (P19883 whole entry, looked up): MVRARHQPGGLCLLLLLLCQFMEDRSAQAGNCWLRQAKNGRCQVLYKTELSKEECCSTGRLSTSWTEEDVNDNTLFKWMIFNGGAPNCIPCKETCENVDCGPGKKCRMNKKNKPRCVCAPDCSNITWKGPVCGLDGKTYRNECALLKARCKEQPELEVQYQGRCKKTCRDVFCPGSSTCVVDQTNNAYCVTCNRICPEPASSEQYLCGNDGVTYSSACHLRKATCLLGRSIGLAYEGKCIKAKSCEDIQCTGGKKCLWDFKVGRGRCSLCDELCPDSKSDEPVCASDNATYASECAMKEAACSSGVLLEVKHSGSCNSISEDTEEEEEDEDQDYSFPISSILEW
Sequence of Torsin-1A (Homo sapiens) (O14656 whole entry, looked up): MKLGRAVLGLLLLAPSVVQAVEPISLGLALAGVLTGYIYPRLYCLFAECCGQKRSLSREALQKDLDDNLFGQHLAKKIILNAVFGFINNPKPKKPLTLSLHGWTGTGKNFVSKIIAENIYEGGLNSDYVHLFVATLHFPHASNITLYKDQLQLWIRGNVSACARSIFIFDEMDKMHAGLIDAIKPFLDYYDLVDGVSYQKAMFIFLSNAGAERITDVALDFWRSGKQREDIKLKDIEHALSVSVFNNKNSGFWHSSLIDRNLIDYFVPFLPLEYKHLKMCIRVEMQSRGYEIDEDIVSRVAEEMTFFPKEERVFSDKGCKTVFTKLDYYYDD
Sequence of Luciferin 4-monooxygenase (Photinus pyralis) (P08659 whole entry, looked up): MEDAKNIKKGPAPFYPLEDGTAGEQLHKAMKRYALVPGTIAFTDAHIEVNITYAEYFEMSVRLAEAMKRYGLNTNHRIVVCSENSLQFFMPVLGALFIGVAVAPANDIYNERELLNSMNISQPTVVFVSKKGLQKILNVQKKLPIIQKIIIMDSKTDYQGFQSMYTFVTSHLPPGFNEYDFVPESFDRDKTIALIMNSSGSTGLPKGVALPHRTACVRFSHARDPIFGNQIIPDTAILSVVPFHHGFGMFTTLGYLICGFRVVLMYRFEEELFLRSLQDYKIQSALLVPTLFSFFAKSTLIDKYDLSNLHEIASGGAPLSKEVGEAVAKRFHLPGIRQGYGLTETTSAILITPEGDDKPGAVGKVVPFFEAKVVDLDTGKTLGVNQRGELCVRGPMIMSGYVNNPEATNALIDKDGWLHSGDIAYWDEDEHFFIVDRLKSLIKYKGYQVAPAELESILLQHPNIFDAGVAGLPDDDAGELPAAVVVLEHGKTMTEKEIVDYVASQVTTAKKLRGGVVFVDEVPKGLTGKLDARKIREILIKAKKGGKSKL
Sequence of Fibroblast growth factor 2 (Homo sapiens) (P09038 whole entry, looked up): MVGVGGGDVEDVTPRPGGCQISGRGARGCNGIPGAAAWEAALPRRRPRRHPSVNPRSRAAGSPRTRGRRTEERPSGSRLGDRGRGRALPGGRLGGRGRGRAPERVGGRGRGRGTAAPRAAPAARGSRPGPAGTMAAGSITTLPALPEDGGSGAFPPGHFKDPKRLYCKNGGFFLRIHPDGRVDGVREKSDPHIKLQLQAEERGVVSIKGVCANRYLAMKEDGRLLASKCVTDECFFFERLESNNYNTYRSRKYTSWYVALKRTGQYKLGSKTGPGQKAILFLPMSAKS
Sequence of Focal adhesion kinase 1 (Homo sapiens) (Q05397 whole entry, looked up): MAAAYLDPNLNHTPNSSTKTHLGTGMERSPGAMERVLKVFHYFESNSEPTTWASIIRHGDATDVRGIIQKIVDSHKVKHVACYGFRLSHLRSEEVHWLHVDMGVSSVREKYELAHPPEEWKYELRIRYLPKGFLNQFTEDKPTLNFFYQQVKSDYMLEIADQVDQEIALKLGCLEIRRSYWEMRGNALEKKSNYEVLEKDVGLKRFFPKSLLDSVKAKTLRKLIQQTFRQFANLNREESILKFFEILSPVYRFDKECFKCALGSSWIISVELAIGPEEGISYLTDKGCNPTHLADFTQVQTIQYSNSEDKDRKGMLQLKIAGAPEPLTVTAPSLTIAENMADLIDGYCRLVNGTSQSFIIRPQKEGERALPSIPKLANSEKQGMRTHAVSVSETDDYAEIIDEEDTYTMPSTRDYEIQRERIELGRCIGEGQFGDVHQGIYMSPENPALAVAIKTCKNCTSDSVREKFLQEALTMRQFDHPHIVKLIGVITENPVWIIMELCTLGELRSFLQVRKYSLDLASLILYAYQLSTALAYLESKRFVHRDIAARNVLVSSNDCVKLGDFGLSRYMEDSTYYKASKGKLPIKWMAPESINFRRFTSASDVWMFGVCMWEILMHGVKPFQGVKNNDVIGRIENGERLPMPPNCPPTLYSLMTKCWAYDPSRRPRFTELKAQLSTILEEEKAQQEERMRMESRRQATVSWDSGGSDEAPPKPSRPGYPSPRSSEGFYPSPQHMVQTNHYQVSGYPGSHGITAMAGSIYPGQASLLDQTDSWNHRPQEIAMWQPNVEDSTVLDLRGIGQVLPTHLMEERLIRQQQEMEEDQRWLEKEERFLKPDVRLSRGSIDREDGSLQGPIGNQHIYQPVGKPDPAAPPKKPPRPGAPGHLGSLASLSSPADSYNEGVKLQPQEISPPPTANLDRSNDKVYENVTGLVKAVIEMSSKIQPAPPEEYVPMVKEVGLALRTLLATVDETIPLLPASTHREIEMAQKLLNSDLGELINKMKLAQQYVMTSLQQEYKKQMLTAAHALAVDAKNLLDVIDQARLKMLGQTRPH
Sequence of Streptavidin (Streptomyces avidinii) (P22629 whole entry, looked up): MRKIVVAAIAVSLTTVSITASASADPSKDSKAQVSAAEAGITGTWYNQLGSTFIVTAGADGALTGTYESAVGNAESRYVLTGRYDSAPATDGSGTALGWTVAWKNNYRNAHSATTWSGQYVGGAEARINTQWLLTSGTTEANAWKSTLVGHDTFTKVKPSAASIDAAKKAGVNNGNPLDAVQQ

Compound: CN1CCc2nc(-c3ccccc3)c(-c3ccccc3)cc2C1
- composite z-score [1]: 0.532
- composite z-score [2]: 0.26
- composite z-score [3]: 0.163
- composite z-score [4]: 0.547
- composite z-score [5]: 0.397
- composite z-score [6]: 0.325
- z-score [7]: 0.0181
- composite z-score [8]: 0.256
- composite z-score [9]: -0.0097
- z-score [10]: -0.133 (inactive)
- composite z-score [11]: 0.0321
- z-score [12]: 0.55 (inactive)
- z-score [13]: 0.99 (inactive)
- z-score [14]: 1.65 (inactive)
- z-score [15]: 0.0655 (inactive)
- composite z-score [16]: 0.0666
- composite z-score [17]: -0.176
- composite z-score [18]: 0.214
- composite z-score [19]: 0.539
- composite z-score [20]: 0.464

Compound: C#CCCCON=C1C[C@@H](O)[C@@H](O)[C@@H]2[C@@H]3C(=O)N(C[C@@H]4CCCO4)C(=O)[C@@H]3CC[C@@H]12
- composite z-score [1]: 0.265
- composite z-score [2]: 0.439
- composite z-score [3]: -0.14
- composite z-score [4]: 0.527
- composite z-score [5]: 0.378
- composite z-score [6]: 0.222
- z-score [7]: 0.441
- composite z-score [8]: 0.554
- composite z-score [9]: 0.553
- z-score [10]: -0.106 (inactive)
- composite z-score [11]: 0.195
- z-score [12]: 0.0109 (inactive)
- z-score [13]: -0.164 (inactive)
- z-score [14]: 0.0687 (inactive)
- z-score [15]: 0.305 (inactive)
- composite z-score [16]: 0.269
- composite z-score [17]: -0.142
- composite z-score [18]: 0.308
- composite z-score [19]: 0.28
- composite z-score [20]: 0.305

Compound: CCOC(=O)[C@H](Cc1ccccc1)NC(=O)CCC1CC(OC(=O)NCc2cccc3ccccc23)CC2(CCCC(COC(=O)NCCc3ccc(Cl)cc3)O2)O1 (stereo not given in full)
- composite z-score [1]: 0.486
- composite z-score [2]: 0.791
- composite z-score [3]: 0.222
- composite z-score [4]: 0.78
- composite z-score [5]: 0.461
- composite z-score [6]: 0.344
- z-score [7]: -0.243
- composite z-score [8]: 0.414
- composite z-score [9]: 0.556
- z-score [10]: 1.36 (inactive)
- composite z-score [11]: 0.0449
- z-score [12]: -2.69 (inactive)
- z-score [13]: -1.39 (inactive)
- z-score [14]: 0.563 (inactive)
- z-score [15]: 0.0305 (inactive)
- composite z-score [16]: 0.998
- composite z-score [17]: -0.223
- composite z-score [18]: -0.162
- composite z-score [19]: 0.244
- composite z-score [20]: 0.932

Compound: COc1ccc(OC[C@@H](CO)OC)cc1
- composite z-score [1]: 0.324
- composite z-score [2]: 0.0896
- composite z-score [3]: 0.172
- composite z-score [4]: 0.227
- composite z-score [5]: 0.649
- composite z-score [6]: 0.205
- z-score [7]: 0.754
- composite z-score [8]: 0.356
- composite z-score [9]: -0.254
- z-score [10]: -0.531 (inactive)
- composite z-score [11]: 0.131
- z-score [12]: 0.314 (inactive)
- z-score [13]: 0.86 (inactive)
- z-score [14]: 0.562 (inactive)
- z-score [15]: 0.17 (inactive)
- composite z-score [16]: 0.495
- composite z-score [17]: -0.0962
- composite z-score [18]: 0.373
- composite z-score [19]: 0.304
- composite z-score [20]: 0.577

Compound: CCO[C@H](c1cc(OC)cc([N+](=O)[O-])c1OC)[C@H](C)[C@@H](OC)[C@H](C)C=CCC(=O)OC
- composite z-score [1]: -0.406
- composite z-score [2]: 0.257
- composite z-score [3]: 0.115
- composite z-score [4]: 0.949
- composite z-score [5]: 0.0822
- composite z-score [6]: 0.183
- z-score [7]: 0.163
- composite z-score [8]: -0.125
- composite z-score [9]: 0.298
- z-score [10]: 0.114 (inactive)
- composite z-score [11]: 0.018
- z-score [12]: -0.267 (inactive)
- z-score [13]: -0.378 (inactive)
- z-score [14]: 0.0246 (inactive)
- z-score [15]: -0.183 (inactive)
- composite z-score [16]: -0.0837
- composite z-score [17]: -0.183
- composite z-score [18]: 0.388
- composite z-score [19]: 0.294
- composite z-score [20]: 0.628
